The source made the active and inactive calls.
Legend:
Albumin (Bos taurus) = Albumin (Bos taurus) (UniProt P02769); assay: bovine serum albumin binders on microarray, profiling panel, artefact control for SMM control protein annotation, biochemical, small-molecule microarray, Alexa647 label, 635/667 nm fluorescence (AID 1118); conditions: BSA-A647 binding, fluorescence 635 nm, higher = more signal;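 further: score merges 667 nm emission intensity and signal-to-noise per printed compound spot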
[1] = small-molecule microarray binders of probe aXIP, primary screen, biochemical, NeuroSMM set, 635/667 nm fluorescence (AID 1119); conditions: higher = more signal, called active from +8 up or from −8 down;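 further: probe is the protein aXip251-270 applied at 1 µg/mL to compound-printed slides; binding of probe to printed compounds measured as 667 nm fluorescence plus signal to noise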
[2] = small-molecule binders of probe aNOTCH3, primary screen, biochemical, small-molecule microarray, 635/667 nm fluorescence (AID 1120); conditions: higher = more signal;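 further: probe is a biotin-tagged antibody raised against NOTCH3 rather than NOTCH3 protein; score merges spot fluorescence near 667 nm with spot signal to noise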
[3] = small-molecule binders of probe aNOTCH2, primary screen, biochemical, small-molecule microarray, 635/667 nm fluorescence (AID 1121); conditions: higher = more signal;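 further: score merges feature fluorescence read at 667 nm with its signal to noise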
[4] = biological target: Carbonic anhydrase 2 (Homo sapiens) (UniProt P00918); assay: CAII small-molecule binders, profiling panel, biochemical, small-molecule microarray, Alexa647-labelled CAII (AID 1122); conditions: CAII-A647 binding fluorescence, higher = more signal
[5] = COS7 lysate on small-molecule microarray, probe aHis, 635 nm (AID 1123); conditions: COS7 cell lysate, fluorescence, higher = more signal;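 further: z-score combines 667nm fluorescence intensity with signal-to-noise per printed compound spot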
[6] = compound binding in COS7 lysate, probe aLAP1, primary screen, cell lysate, small-molecule microarray (AID 1124); conditions: probe aLAP1, fluorescence, higher = more signal;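 further: lysate comes from COS7 cells expressing LAP1 and is applied at 0.3 µg/mL; score merges spot fluorescence near 667 nm with signal-to-noise over triplicate slides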
Sam68 (KHDRBS1) = assay: Sam68 small-molecule binders, primary screen, biochemical, small-molecule microarray, 635 nm fluorescence (AID 1125); conditions: small-molecule microarray binding, higher = more signal;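 further: score merges 667 nm channel intensity with signal to noise over triplicate slides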
[7] = system: Chordin-like protein 2 (CHRDL2); assay: CHRDL2 small-molecule binders, primary screen, biochemical, small-molecule microarray, 635 nm fluorescence (AID 1126); conditions: small-molecule microarray binding, fluorescence 635 nm; higher = more signal;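 further: printed compound slides probed with Chrdl2 protein at 4 µg/mL for 1 h at 4 C; score merges 667 nm emission intensity with signal to noise over three replicate slides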
[8] = biological target: Concanavalin-A (Canavalia ensiformis) (UniProt P02866); assay: ConA small-molecule binders, primary screen, artefact control for SMM control protein annotation, biochemical, small-molecule microarray, Alexa647 label, 635 nm (AID 1127); conditions: ConA-A647 binding fluorescence, higher = more signal;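 further: z combines 667 nm emission intensity with signal-to-noise across three replicate slides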
Sequence of Concanavalin-A (Canavalia ensiformis) (P02866 whole entry, looked up): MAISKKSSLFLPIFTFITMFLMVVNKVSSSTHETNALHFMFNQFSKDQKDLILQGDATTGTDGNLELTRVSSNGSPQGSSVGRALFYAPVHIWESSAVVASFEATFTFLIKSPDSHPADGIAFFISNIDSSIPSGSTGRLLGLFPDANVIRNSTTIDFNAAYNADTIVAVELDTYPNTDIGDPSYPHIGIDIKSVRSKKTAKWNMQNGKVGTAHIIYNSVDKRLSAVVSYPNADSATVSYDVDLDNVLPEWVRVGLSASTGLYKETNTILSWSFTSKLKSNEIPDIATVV

[9] = anti-His antibody binders, primary screen, artefact control for SMM control protein annotation, biochemical, small-molecule microarray, 635 nm fluorescence (AID 1128); conditions: anti-His Alexa647 antibody binding, higher = more signal;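 further: score merges feature fluorescence with signal-to-noise for each printed compound spot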
[10] = system: Human papillomavirus type 1a E7 protein (residues 1-88); assay: HPV1a E7 small-molecule binders, primary screen, biochemical, small-molecule microarray, residues 1-88, 635 nm (AID 1129); conditions: small-molecule microarray binding, fluorescence 635 nm; higher = more signal
[11] = biological target: Focal adhesion kinase 1 (Homo sapiens) (UniProt Q05397); assay: small-molecule microarray binders of FAK, primary screen, biochemical, 635/667 nm fluorescence, BSA, DTT (AID 1130); conditions: PTK2 binding, 635 nm fluorescence, higher = more signal;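 further: composite of spot emission at 667 nm and signal to noise over triplicate slides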
Sequence of Focal adhesion kinase 1 (Homo sapiens) (Q05397 whole entry, looked up): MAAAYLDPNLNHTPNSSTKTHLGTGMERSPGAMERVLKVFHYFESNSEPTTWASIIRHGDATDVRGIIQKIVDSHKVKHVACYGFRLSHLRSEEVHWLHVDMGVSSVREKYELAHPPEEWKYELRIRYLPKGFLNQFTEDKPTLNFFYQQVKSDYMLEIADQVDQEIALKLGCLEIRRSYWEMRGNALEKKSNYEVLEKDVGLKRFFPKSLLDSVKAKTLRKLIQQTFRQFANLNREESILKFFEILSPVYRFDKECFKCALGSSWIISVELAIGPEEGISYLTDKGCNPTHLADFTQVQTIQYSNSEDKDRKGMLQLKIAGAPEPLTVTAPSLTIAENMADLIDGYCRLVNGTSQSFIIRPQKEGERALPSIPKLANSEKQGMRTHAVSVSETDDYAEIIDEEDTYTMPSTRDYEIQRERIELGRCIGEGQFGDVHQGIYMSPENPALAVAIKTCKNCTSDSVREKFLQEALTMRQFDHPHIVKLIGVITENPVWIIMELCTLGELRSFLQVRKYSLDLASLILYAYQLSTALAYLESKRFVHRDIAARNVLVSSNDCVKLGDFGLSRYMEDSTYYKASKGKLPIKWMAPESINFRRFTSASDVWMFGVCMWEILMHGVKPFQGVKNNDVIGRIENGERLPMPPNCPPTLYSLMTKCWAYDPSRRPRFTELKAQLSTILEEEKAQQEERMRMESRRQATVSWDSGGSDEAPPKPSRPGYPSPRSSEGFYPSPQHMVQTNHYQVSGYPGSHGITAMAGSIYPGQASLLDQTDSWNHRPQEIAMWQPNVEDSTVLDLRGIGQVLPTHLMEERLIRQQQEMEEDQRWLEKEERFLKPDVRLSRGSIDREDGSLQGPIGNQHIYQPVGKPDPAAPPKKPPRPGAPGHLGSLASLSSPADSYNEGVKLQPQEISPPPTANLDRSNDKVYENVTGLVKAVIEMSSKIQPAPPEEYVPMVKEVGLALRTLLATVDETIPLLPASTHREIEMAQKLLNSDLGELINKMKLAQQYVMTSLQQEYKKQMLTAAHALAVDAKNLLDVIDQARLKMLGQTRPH

[12] = system: Fibrinogen (Alexa647-labelled); assay: fibrinogen binders on compound microarrays, profiling panel, artefact control for SMM control-protein annotation, biochemical, small-molecule microarray, 635/667 nm fluorescence (AID 1131); conditions: fibrinogen-A647 binding fluorescence, higher = more signal;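 further: z-score merges 667 nm fluorescence with per-spot signal-to-noise over triplicate slides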
[13] = biological target: Follistatin (Homo sapiens) (UniProt P19883); assay: follistatin binders on small-molecule microarrays, primary screen, biochemical, small-molecule microarray, 635/667 nm fluorescence (AID 1132); conditions: FST binding, 635 nm fluorescence, higher = more signal
Sequence of Follistatin (Homo sapiens) (P19883 whole entry, looked up): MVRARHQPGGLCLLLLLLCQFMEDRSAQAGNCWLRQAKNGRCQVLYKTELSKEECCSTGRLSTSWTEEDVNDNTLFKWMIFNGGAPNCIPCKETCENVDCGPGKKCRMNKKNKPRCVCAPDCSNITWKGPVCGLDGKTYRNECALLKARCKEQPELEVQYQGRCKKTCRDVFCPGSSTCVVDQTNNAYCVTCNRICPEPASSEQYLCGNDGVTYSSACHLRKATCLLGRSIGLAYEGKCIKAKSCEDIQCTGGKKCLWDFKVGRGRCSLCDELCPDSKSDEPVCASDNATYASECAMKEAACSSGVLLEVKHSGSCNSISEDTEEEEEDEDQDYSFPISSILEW

[14] = biological target: Fibroblast growth factor 2 (Homo sapiens) (UniProt P09038); assay: FGF2 binders on small-molecule microarrays, primary screen, biochemical, small-molecule microarray, 635/667 nm fluorescence (AID 1133); conditions: small-molecule microarray binding, FGF2, fluorescence 635/667; higher = more signal
Sequence of Fibroblast growth factor 2 (Homo sapiens) (P09038 whole entry, looked up): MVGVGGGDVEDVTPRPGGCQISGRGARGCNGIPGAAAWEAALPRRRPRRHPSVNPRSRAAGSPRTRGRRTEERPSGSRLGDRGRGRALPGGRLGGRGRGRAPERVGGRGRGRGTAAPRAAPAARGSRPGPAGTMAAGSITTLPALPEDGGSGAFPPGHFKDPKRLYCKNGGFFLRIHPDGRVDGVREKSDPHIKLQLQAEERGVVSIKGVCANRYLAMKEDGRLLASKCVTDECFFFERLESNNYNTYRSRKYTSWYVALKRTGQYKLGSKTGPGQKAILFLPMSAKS

[15] = mitochondrial membrane potential change in A549 cells, profiling panel, cell-based, JC-1 fluorescence, basal, 24 h, 100 nL (AID 1138); conditions: higher = more signal;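 further: A549 lung adenocarcinoma cells under basal conditions with no added stimulus; test concentration not given here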
Lefty1 = Lefty1 binders on small-molecule microarrays, primary screen, biochemical, small-molecule microarray, 635/667 nm fluorescence (AID 1139); conditions: small-molecule microarray binding, fluorescence 635/667; higher = more signal
[16] = system: wheat germ agglutinin (Triticum aestivum), Alexa647-labelled; assay: wheat germ agglutinin binders on compound microarrays, profiling panel, artefact control for SMM control-protein annotation, biochemical, small-molecule microarray, 635/667 nm fluorescence (AID 1140); conditions: WGA-A647 binding, 635 nm fluorescence, higher = more signal;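 further: score merges 667 nm feature emission with signal to noise over triplicate slides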
[17] = biological target: Luciferin 4-monooxygenase (Photinus pyralis) (UniProt P08659); assay: firefly luciferase enzyme inhibitors, primary screen, biochemical, luminescence, purified enzyme, 2006 set (AID 1141); conditions: SteadyGlo luminescence, 30 min, higher = more signal, called active from +8 up or from −8 down;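 further: cell-free assay with purified firefly luciferase at 100 ng per well in PBS; test concentration not given here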
Sequence of Luciferin 4-monooxygenase (Photinus pyralis) (P08659 whole entry, looked up): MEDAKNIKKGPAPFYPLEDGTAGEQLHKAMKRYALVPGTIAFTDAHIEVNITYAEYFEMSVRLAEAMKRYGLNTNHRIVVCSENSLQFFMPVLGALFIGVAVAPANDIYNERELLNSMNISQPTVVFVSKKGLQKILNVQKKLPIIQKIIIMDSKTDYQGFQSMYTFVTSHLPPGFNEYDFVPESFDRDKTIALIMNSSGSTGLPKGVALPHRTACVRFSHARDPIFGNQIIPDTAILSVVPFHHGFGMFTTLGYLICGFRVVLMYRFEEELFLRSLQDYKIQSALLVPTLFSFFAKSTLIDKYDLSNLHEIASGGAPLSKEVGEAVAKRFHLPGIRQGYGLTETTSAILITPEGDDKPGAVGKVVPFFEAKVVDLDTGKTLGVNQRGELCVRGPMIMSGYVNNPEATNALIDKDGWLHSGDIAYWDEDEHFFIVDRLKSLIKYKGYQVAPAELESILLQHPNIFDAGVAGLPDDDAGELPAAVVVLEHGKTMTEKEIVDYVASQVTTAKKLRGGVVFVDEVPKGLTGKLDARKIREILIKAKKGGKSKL

Sequence of Albumin (Bos taurus) (P02769 whole entry, looked up): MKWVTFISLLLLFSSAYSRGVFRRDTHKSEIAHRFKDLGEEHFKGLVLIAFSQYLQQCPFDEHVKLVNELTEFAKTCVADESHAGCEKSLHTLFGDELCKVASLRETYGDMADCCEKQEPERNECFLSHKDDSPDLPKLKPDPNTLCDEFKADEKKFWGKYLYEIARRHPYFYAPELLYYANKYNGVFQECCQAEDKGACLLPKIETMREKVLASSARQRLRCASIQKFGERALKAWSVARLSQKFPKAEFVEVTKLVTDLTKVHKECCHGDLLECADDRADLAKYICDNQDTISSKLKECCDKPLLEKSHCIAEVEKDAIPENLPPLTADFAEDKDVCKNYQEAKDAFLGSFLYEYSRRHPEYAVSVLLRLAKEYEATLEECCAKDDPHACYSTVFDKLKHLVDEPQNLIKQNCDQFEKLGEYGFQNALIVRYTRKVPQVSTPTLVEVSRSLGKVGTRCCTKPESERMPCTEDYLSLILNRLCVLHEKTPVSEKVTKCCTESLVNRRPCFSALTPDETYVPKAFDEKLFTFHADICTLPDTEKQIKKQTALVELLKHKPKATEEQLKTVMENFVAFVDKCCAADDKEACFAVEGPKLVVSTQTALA

SMILES: COC(=O)CC=C[C@@H](C)[C@@H](C=NOC[C@@H](C)[C@H](OCc1ccccc1)C(C)C)NS(=O)(=O)c1ccc(C)cc1
- composite z-score (Albumin (Bos taurus)): -1.05
- composite Z-score [1]: 0.216 (inactive)
- composite z-score [2]: -0.161
- composite z-score [3]: -0.216
- composite z-score [4]: -0.351
- composite z-score [5]: -0.342
- composite z-score [6]: 0.102
- composite z-score (Sam68 (KHDRBS1)): -0.135
- composite z-score [7]: 0.271
- composite z-score [8]: -0.596
- composite z-score [9]: 1.82
- composite z-score [10]: -0.588
- composite z-score [11]: -0.424
- composite z-score [12]: -1.52
- composite z-score [13]: 0.131
- composite z-score [14]: 0.0249
- z-score [15]: -0.48
- composite z-score (Lefty1): 0.329
- composite z-score [16]: -1.57
- z-score [17]: 0.419 (inactive)

SMILES: CC(=O)OC[C@H]1O[C@H](CC=NO[C@@H](C)c2cc(-c3c(C)cc(C)cc3C)no2)C=C[C@@H]1OC(C)=O
- composite z-score (Albumin (Bos taurus)): 0.211
- composite Z-score [1]: 0.209 (inactive)
- composite z-score [2]: -0.0984
- composite z-score [3]: -0.0532
- composite z-score [4]: -0.273
- composite z-score [5]: -0.447
- composite z-score [6]: 0.234
- composite z-score (Sam68 (KHDRBS1)): -0.177
- composite z-score [7]: 0.236
- composite z-score [8]: 0.105
- composite z-score [9]: 1.81
- composite z-score [10]: -0.375
- composite z-score [11]: -0.206
- composite z-score [12]: 0.318
- composite z-score [13]: 0.0047
- composite z-score [14]: 0.323
- z-score [15]: -0.921
- composite z-score (Lefty1): -0.0273
- composite z-score [16]: 0.229
- z-score [17]: 0.644 (inactive)

SMILES: CCOC(=O)[C@H](Cc1ccccc1)NC(=O)CCC1CC(OC(=O)NCCc2ccc(F)cc2)CC2(CCCC(COC(=O)NCCOc3ccccc3)O2)O1 (stereo not given in full)
- composite z-score (Albumin (Bos taurus)): 0.595
- composite Z-score [1]: -0.275 (inactive)
- composite z-score [2]: 0.0833
- composite z-score [3]: -0.0189
- composite z-score [4]: 0.0403
- composite z-score [5]: 0.585
- composite z-score [6]: 0.283
- composite z-score (Sam68 (KHDRBS1)): 1.29
- composite z-score [7]: 0.508
- composite z-score [8]: 0.909
- composite z-score [9]: 0.569
- composite z-score [10]: 1.18
- composite z-score [11]: 0.237
- composite z-score [12]: 0.855
- composite z-score [13]: 0.557
- composite z-score [14]: 1.24
- z-score [15]: 0.678
- composite z-score (Lefty1): 1.29
- composite z-score [16]: 0.362
- z-score [17]: 0.46 (inactive)

SMILES: COc1ccc(O[C@H]2C=C[C@@H](c3ccccc3)O[C@@H]2COC(=O)CCC(C)=NOC[C@@H](O)COCc2ccco2)cc1
- composite z-score (Albumin (Bos taurus)): 0.214
- composite Z-score [1]: -0.22 (inactive)
- composite z-score [2]: -0.919
- composite z-score [3]: -0.271
- composite z-score [4]: -0.888
- composite z-score [5]: -1.8
- composite z-score [6]: -0.875
- composite z-score (Sam68 (KHDRBS1)): -0.875
- composite z-score [7]: -3.04
- composite z-score [8]: -2.57
- composite z-score [9]: 0.614
- composite z-score [10]: -0.99
- composite z-score [11]: -0.814
- composite z-score [12]: -3.44
- composite z-score [13]: -2.77
- composite z-score [14]: -2.63
- z-score [15]: -0.424
- composite z-score (Lefty1): -1.58
- composite z-score [16]: -0.674
- z-score [17]: -0.49 (inactive)

SMILES: O=C1CCCC=C1C(O)c1ccc([N+](=O)[O-])cc1 (stereo not given)
- composite z-score (Albumin (Bos taurus)): 0.265
- composite Z-score [1]: -0.163 (inactive)
- composite z-score [2]: 0.0494
- composite z-score [3]: -0.148
- composite z-score [4]: -0.187
- composite z-score [5]: -0.251
- composite z-score [6]: 0.0252
- composite z-score (Sam68 (KHDRBS1)): -0.311
- composite z-score [7]: 0.0616
- composite z-score [8]: -0.343
- composite z-score [9]: -0.162
- composite z-score [10]: 0.154
- composite z-score [11]: -0.126
- composite z-score [12]: -0.101
- composite z-score [13]: -0.102
- composite z-score [14]: 0.511
- z-score [15]: -0.115
- composite z-score (Lefty1): 0.0283
- composite z-score [16]: -0.199
- z-score [17]: -0.171 (inactive)

SMILES: CC(C)(C)N1C(=O)[C@H]2[C@@H]3C(=CC[C@H]2C1=O)C(=O)[C@H]1O[C@H]1[C@H]3O
- composite z-score (Albumin (Bos taurus)): 0.0159
- composite Z-score [1]: 0.321 (inactive)
- composite z-score [2]: -0.0976
- composite z-score [3]: -0.154
- composite z-score [4]: -0.444
- composite z-score [5]: -0.511
- composite z-score [6]: -0.058
- composite z-score (Sam68 (KHDRBS1)): -0.657
- composite z-score [7]: 1.04
- composite z-score [8]: -0.721
- composite z-score [9]: 0.23
- composite z-score [10]: -0.137
- composite z-score [11]: -0.339
- composite z-score [12]: -1.06
- composite z-score [13]: 0.1
- composite z-score [14]: -0.17
- z-score [15]: -0.732
- composite z-score (Lefty1): -0.0815
- composite z-score [16]: 0.844
- z-score [17]: -2.65 (inactive)
